# Test results: the supplement of paper PMC13380429
# A number with no mark means an inactive call.
# System: Vero E6 infected with SARS-CoV-2
# Assay: inhibition of SARS-CoV-2 cytopathic effect; higher = more antiviral protection, active = above 15
# Details: 48 h
Structure (SMILES),inhibition of SARS-CoV-2 cytopathic effect (1 nM) [%],inhibition of SARS-CoV-2 cytopathic effect (8.33 nM) [%],inhibition of SARS-CoV-2 cytopathic effect (100 nM) [%],inhibition of SARS-CoV-2 cytopathic effect (833.33 nM) [%],inhibition of SARS-CoV-2 cytopathic effect (10000 nM)
C=CCN1CC[C@]23CCCC[C@H]2[C@H]1Cc1ccc(O)cc13 [levallorphan],-1.28,0.72,-1.34,-1.26,-3.54%
COc1ccc2c(C)nc(Nc3nc(C)c(C)c(O)n3)nc2c1 [madrasin],-1.29,0.26,1.24,0.66,30.8% (active)
C[C@]12CCC(=O)C=C1C=C[C@@H]1[C@@H]2CC[C@@]2(C)[C@H]1CC[C@@]21CCC(=O)O1 [canrenone],-1.44,-1.41,-2.85,-2.53,6.34%
CC(C)(O)CC(=O)NCCn1ccc2ncnc(Nc3ccc(Oc4cccc(C(F)(F)F)c4)c(Cl)c3)c21,4.78,7.81,3.51,-7.39,-14.1%
CCCCN1[C@@H]2CC[C@H]1C[C@@H](OC(c1ccc(F)cc1)c1ccc(F)cc1)C2,-4.04,0.46,3.9,2.41,37% (active)
O=C(C[C@H]1CC(c2ccc(F)cc2F)=NO1)N1CCOCC1 (racemic),-1.54,0.9,2.24,0.99,1.2%
CCN(CC)CCN[C@@H](C(=O)OCCC(C)C)c1ccccc1 [camylofine-chlorhydrate],-0.61,-0.68,-1.25,0.17,-1.1%
c1ccc(COCCCc2c[nH]cn2)cc1 [proxyfan],-1.62,-1.11,-0.96,0.04,-3.35%
CC(=O)N[C@H]1[C@@H](O)[C@H](O)[C@@H](CO)O[C@@H]1O [N-acetylmannosamine],0.48,-0.18,-0.61,-1.2,1.32%
CCN1/C(=C/C(C)=O)Sc2ccc(OC)cc21,1.8,1.75,-2.1,0.11,0.79%
CNCCCC1(c2ccccc2)OC(C)(C)c2ccccc21 (stereo not given) [talopram],-0.51,-1.8,0.91,-2.03,-3.52%
C=C1CCN([C@H](C)[C@](O)(Cn2cncn2)c2ccc(F)cc2F)CC1 [efinaconazole],-0.21,1.69,0.85,0.56,2.84%
NCCCNCCCCNCCCN [spermine],1.74,-5.72,-0.71,-2,2.37%
N#Cc1c(O)c2c(-c3ccc(-c4ccccc4O)cc3)csc2[nH]c1=O,-1.57,-3.91,-1.86,0.75,3.92%
Nc1nnc(Sc2ncc([N+](=O)[O-])s2)s1,3.57,-1.18,-0.27,-2.43,-20.9%
N#Cc1ccc(N2CCN(C(=O)COc3ccc4[nH]cc(CCN)c4c3)CC2)cc1 [donitriptan],-0.48,-0.51,0.51,-0.87,1.77%
Cn1cc(-c2ccc3nnc(Sc4ccc5ncccc5c4)n3n2)cn1,0.46,-0.33,-1.37,-0.25,3.33%
CO/N=C(\C(=O)N[C@@H]1C(=O)N2C(C(=O)O)=C(CSC(=O)c3ccco3)CS[C@H]12)c1csc(N)n1,-0.19,-0.66,-1.18,-0.09,-0.18%
CC1=CC[C@@H](C(C)(C)O)C[C@@H]1O [sobrepin],-10,-11.1,-11.4,-13.5,-10.4%
CC[C@H](Nc1ncnc2[nH]cnc12)c1nc2cccc(F)c2c(=O)n1-c1ccccc1 [idelalisib],-1.64,2.2,1.98,3.57,-3.36%
OC(c1ccccc1)(c1ccccc1)C1CCNCC1 [azacyclonol],-0.3,1.56,-2.53,-0.09,-3.58%

Structure (SMILES),inhibition of SARS-CoV-2 cytopathic effect (1 nM) [%],inhibition of SARS-CoV-2 cytopathic effect (8.33 nM) [%],inhibition of SARS-CoV-2 cytopathic effect (100 nM) [%],inhibition of SARS-CoV-2 cytopathic effect (833.33 nM) [%],inhibition of SARS-CoV-2 cytopathic effect (10000 nM)
CC[C@H](C)[C@H](N)C(=O)O [isoleucine],-1.51,-4.12,-0.12,0.05,1.97%
CC(=O)c1ccc2c(c1)N(CCCN1CCC(CCO)CC1)c1ccccc1S2 [piperacetazine],4.15,4.04,1.55,0.28,3.14%
O=C(O)CCc1ccc(NCc2cccc3c2CCCN3CCOc2ccccc2)cc1F,2.94,4.34,-0.81,1.53,0.9%
O=C(N[C@H]1CCN(C(=O)c2cc(C(F)(F)F)cc(C(F)(F)F)c2)[C@H](Cc2ccc(Cl)cc2)C1)c1ccnc2ccccc12,-1.66,-1.32,1.01,2.87,0.89%
CC(C)(C)NCC(O)c1ccc(O)c(CO)c1 (stereo not given) [albuterol],-4.08,-2.63,-5.03,-4.97,-3.93%
CNC(=O)CN(CCN(CCN(CC(=O)[O-])CC(=O)NC)CC(=O)[O-])CC(=O)[O-].[Gd+3] [gadodiamide],-0.88,-0.45,-3.37,-0.21,1.36%
CCCCn1c(=O)c2[nH]c(C34CC5CC(CC3C5)C4)nc2n(CCCO)c1=O,1.96,2.64,0.93,-1.18,-2.7%
O=C(O[C@H]1C[C@H]2CC[C@@H](C1)[N+]21CCCC1)C(O)(c1ccccc1)c1ccccc1 [trospium],-1.88,0.55,1.21,-1.72,-0.69%
CCN1CCN(C(=O)N[C@@H](C(=O)N[C@@H]2C(=O)N3C(C(=O)O)=C(CSc4nnnn4C)CS[C@H]23)c2ccc(O)cc2)C(=O)C1=O [cefoperazone],-0.37,-0.65,0.99,3.89,2.57%
COc1ccc(-c2coc3cc(O)cc(O)c3c2=O)cc1 [4-methylgenistein],-1.18,-0.05,0.18,-1.7,2.29%
C[C@]12CC[C@H](O)CC1=CC[C@@H]1[C@@H]2CC[C@]2(C)C(c3cccnc3)=CC[C@@H]12 [Abiraterone (CB-7598)],2.77,5.09,3.28,2.56,1.88%
FCc1ccc(OCCOc2ccc(Cl)cc2Cl)c(Cl)n1,2.16,2.42,2.11,1.12,1.65%
c1ccc2c(c1)sc1ccccc12 [dibenzothiophene],-0.91,1.31,0.34,0.07,0.68%
CC(C)NCCN(C(C)C)S(=O)(=O)c1ccc(Cl)cc1Cl,1.45,-1.25,0.74,-2.09,-5.49%
O=C(Nc1cccc(Cl)c1)c1ccccn1,0.86,-0.89,-2.59,0.62,0.73%
Cc1cccc(-c2[nH]c(C(C)(C)C)nc2-c2ccc3c(c2)OCO3)n1,-0.26,-0.29,-0.87,-5.24,-2.91%
COc1cc2c(cc1OCCCN1CCCC1)N=C(N)C21CCC1,-1.51,0.76,0.57,1.84,1.55%
C[C@H]1CCc2c(cc(Br)c(F)c2Br)N1C=O,-0.42,-1.13,-1.55,-0.53,-1.25%
COc1cc2c(cc1OC)C(=O)C(CC1CCN(Cc3ccccc3)CC1)C2 (stereo not given) [donepezil],-2.44,-3.45,-1.84,-1.28,-8.45%
CN=C(N)NCCC[C@H](N)C(=O)O [L-monomethylarginine],-0.78,-1.38,0.7,1.39,-1.85%
